Screening results (PubChem)
ID4 binder – binders of human ID4 protein, primary screen, biochemical, small molecule microarray, single point; 31,000 compounds, 1.2% hits; calls only; Flag-ID4 binding, fluorescence F/B; DNA-binding protein inhibitor ID-4 (Homo sapiens), P47928; call rule not given here;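 note: a binder raises fluorescence above local background on the spot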
Target sequence (P47928 whole entry, looked up): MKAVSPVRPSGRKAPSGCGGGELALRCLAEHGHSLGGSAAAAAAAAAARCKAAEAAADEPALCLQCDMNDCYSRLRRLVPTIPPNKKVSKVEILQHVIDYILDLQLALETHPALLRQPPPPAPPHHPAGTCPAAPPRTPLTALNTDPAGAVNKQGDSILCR
p53 PUMA act – mutant p53 pathway re-activators, primary screen, cell-based, SW480, luciferase, single point, HTS; SW480 PUMA-promoter luciferase, p53 mutant reactivation; activation, % at 9.98 µM; 28,000 compounds, 1.5% hits; AID 624151, 2012; in the data active = activation above about 52%
An asterisk follows results filed as active; i = inactive; ? = inconclusive; nt = not tested or not shown; + = active, no number. A selection: hits, their analogues and other compounds. The true share with any hit is near 2.3%.

SMILES | ID4 binder | p53 PUMA act
Cc1cccc(N(CC(=O)NC(C)(C)C)S(=O)(=O)c2ccc(Cl)cc2)c1 | i | -14
O=C(COc1ccc(Br)cc1)Nc1cccc(-c2nnc(-c3ccccc3)o2)c1 | i | 109*
CC(C)(C)NS(=O)(=O)c1ccc(NC(=O)COc2ccc3ccccc3c2Br)cc1 | i | 6
COC(=O)CSc1nc(C)cc(C)n1 | i | 1
O=C(O)COc1ccc(OCCNC[C@@H](O)COc2ccccc2)cc1 | + | 6
COc1cc([N+](=O)[O-])ccc1NC(=O)CSc1nc(C)cc(-c2ccc(Cl)cc2)n1 | i | 15
Cc1cc(C)c(S(=O)(=O)NCC(=O)Nc2ccc(I)cc2)c(C)c1 | i | 3
O=C(COc1ccc(Cl)cc1CO)Nc1ccccc1F | i | 128*
COc1ccc(OCC(=O)Nc2ccc(OC)cc2[N+](=O)[O-])cc1 | i | 98*
Cn1c(CN2C(=O)CSc3ccc(C(F)(F)F)cc32)nnc1SCc1ccccc1 | i | -2
COc1cc([N+](=O)[O-])ccc1NC(=S)Nc1nn(Cc2ccc(Cl)cc2Cl)cc1Cl | i | -6
COc1ccc(NC(=O)COc2ccc(Br)cc2Cl)c([N+](=O)[O-])c1 | i | 26
O=C(CSc1nnc(-c2cccc3ccccc23)o1)Nc1cccc(F)c1 | i | 29
CNC[C@H]1Oc2c(NC(=O)c3cnccn3)cccc2C(=O)N([C@H](C)CO)C[C@H]1C | i | 8
COc1ccc(CNC(=O)CCn2c(=O)c3sccc3n(Cc3cc(C)ccc3C)c2=O)cc1 | i | -8
Cc1ccc(-c2noc(CCC(=O)Nc3ccccc3[N+](=O)[O-])n2)cc1 | i | 17
NC(=O)c1c(NC(=O)C(Cc2ccccc2)N2C(=O)c3ccccc3C2=O)sc2c1CCCC2 (centres undefined) | + | -8
COc1ccc(CCNC(=O)C2OCCc3ccccc32)cc1OC (centres undefined) | + | -5
O=C(NCc1ccco1)C1OCCc2ccccc21 (centres undefined) | i | 6
COc1c2c(cc3oc(=O)ccc13)OC(C)(C)C=C2 | i | nt
Cn1c(SCc2nc(-c3cccs3)no2)nnc1-c1ccco1 | + | -11
COC(=O)C(O)(c1c(C)nn(-c2ccccc2)c1N)C(F)(F)F (centres undefined) | i | -2
COc1ccc(NC(=O)COc2cc(C)c(Br)cc2C)c([N+](=O)[O-])c1 | i | 3
COc1ccc(CN(C)C[C@@H]2Oc3ccc(NC(=O)Cc4cn(C)c5ccccc45)cc3C(=O)N([C@H](C)CO)C[C@@H]2C)cc1 | i | -7
C=CCNC(=O)[C@H]1[C@@H]2C(=O)O[C@@H](c3ccccc3)[C@@H](c3ccccc3)N2[C@@H](c2ccc(OCCO)cc2)[C@]12C(=O)Nc1ccc(C#CCNC(N)=O)cc12 | i | nt
SMILES | ID4 binder | p53 PUMA act
CNC[C@@H]1Oc2ccc(NC(=O)Cc3cn(C)c4ccccc34)cc2CC(=O)N([C@H](C)CO)C[C@@H]1C | i | -15
c1csc(-c2nn3c(C4COc5ccccc5O4)nnc3s2)c1 (centres undefined) | i | 68*
Cc1noc(C)c1NC(=O)N(C)C[C@@H]1Oc2ccc(NS(=O)(=O)c3cccs3)cc2C(=O)N([C@H](C)CO)C[C@@H]1C | i | 5
COC(=O)c1cc(-c2ccccc2)sc1NC(=S)Nc1cn(C)nc1C | + | 6
CC1(C)CC[C@]2(C(=O)O[C@@H]3O[C@H](CO)[C@@H](O)[C@H](O)[C@H]3O)CC[C@]3(C)C(=CCC4[C@@]5(C)C[C@@H](O)[C@H](O)[C@](C)(CO)C5CC[C@]43C)C2[C@@H]1O (some centres undefined) | i | nt
CNC[C@@H]1Oc2ncc(-c3ccc(OC)cc3)cc2C(=O)N([C@H](C)CO)C[C@H]1C | + | 23
Cc1noc(C)c1NC(=O)N(C)C[C@H]1Oc2ccc(NS(=O)(=O)c3cccs3)cc2C(=O)N([C@@H](C)CO)C[C@@H]1C | i | 1
O=C(Nc1cccc(Br)c1)C1CN(S(=O)(=O)c2ccccc2)CCN1S(=O)(=O)c1ccccc1 (centres undefined) | i | 1
COc1ccc(C(=O)n2nc(-c3ccc(Cl)cc3)nc2NCc2ccco2)cc1OC | i | 80*
Cc1nc2ccccc2n1CC(O)COc1ccc(C(=O)O)cc1 (centres undefined) | i | 4
CO[C@H]1CC(O[C@@H]2/C(C)=C/C[C@@H]3C[C@@H](C[C@]4(CC[C@H](C)[C@@H](C5CCCCC5)O4)O3)OC(=O)[C@@H]3C=C(C)/C(=N/O)[C@H]4OC/C(=C\C=C\[C@@H]2C)[C@]43O)O[C@@H](C)C1O (some centres undefined) | nt | -7
CC(=O)Nc1ccccc1NC(=O)COc1ccc(Cl)cc1Cl | i | 26
C[C@H]1CCCCO[C@@H](CN(C)C(=O)C2CCCCC2)[C@@H](C)CN([C@@H](C)CO)C(=O)c2cc(NC(=O)c3ccncc3)ccc2O1 | i | 0
Cc1noc(C)c1NC(=O)N(C)C[C@@H]1OCCCC[C@H](C)Oc2ccc(NS(=O)(=O)c3cn(C)cn3)cc2C(=O)N([C@@H](C)CO)C[C@H]1C | i | 5
CC(C)c1onc(-c2c(Cl)cccc2Cl)c1COc1ccc(/C=C/c2cccc(C(=O)O)c2)c(Cl)c1 | i | 67*
O=C(COc1ccc(Cl)cc1C1C2=C(CCCC2=O)NC2=C1C(=O)CCC2)Nc1ccc(Cl)cc1 | i | -21
COC(=O)c1ccc(COc2ccc3c(c2)oc(=O)c2cc(OC)ccc23)o1 | i | 5
COc1ccc(-c2csc3ncn(CC(N)=O)c(=O)c23)cc1OC | i | 12
Cc1cc(C(=O)NCc2ccco2)no1 | i | -7
O=C(c1ccco1)n1nc(-c2ccc(Cl)cc2)nc1NCc1ccco1 | i | 44
C[C@@H]1CN([C@H](C)CO)S(=O)(=O)c2ccc(C3=CCCC3)cc2O[C@H]1CN(C)C(=O)c1cccnc1 | nt | 6
COc1ccc([N+](=O)[O-])cc1NC(=O)COc1ccc(C(C)(C)C)cc1 | i | ?
Nc1nc(SCC(=O)Nc2ccccc2C(F)(F)F)n[nH]1 | i | 6
Cn1c(=O)c([N+](=O)[O-])c(NCc2ccco2)c2ccccc21 | i | -2
O=C(NCc1ccccn1)c1cc(-c2ccccc2)on1 | i | 93*
SMILES | ID4 binder | p53 PUMA act
COC(=O)c1cc(-c2ccccc2)sc1NC(=S)Nc1ccn(C)n1 | i | 48
COc1ccc(NC(=O)N(C)C[C@@H]2Oc3cc(-c4ccncc4)ccc3S(=O)(=O)N([C@H](C)CO)C[C@H]2C)cc1 | + | -6
Cc1ccc2c(CC(=O)Nc3cccc([N+](=O)[O-])c3)coc2c1C | i | 69*
COC(=O)c1ccc(OCC(O)Cn2c(C)nc3ccccc32)cc1 (centres undefined) | + | 3
Nc1cc(N)nc(SCC(=O)Nc2cccc(C(F)(F)F)c2)n1 | i | 16
O=C(CSc1nnc(-c2ccc(Cl)cc2)o1)Nc1ccccc1C(F)(F)F | i | 68*
COc1ccc(NC(=O)NCc2ccccn2)cc1OC | i | -4
C[C@H](CO)N1C[C@H](C)[C@H](CN(C)Cc2ccccc2)Oc2cc(/C=C/c3ccccc3)ccc2S1(=O)=O | i | -10
COc1ccc(C(=O)NCC(=O)Nc2cccc(C(F)(F)F)c2)cc1 | i | -8
